From PubChem BioAssay (NCATS) come the findings set out here.

A short description of test [1]: qHTS profiling of the MIPE4 collection as inhibitors of Plasmodium falciparum (3D7) proliferation (AID 743344).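 Further: scaled between DMSO vehicle wells and 0.29 µM artemisinin as full inhibition.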 The following applies: P. falciparum 3D7 in erythrocytes, SYBR Green DNA fluorescence, 72 h; at 28.5 µM unless noted. The essentials:
(§1)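 Erythrocytes infected with P. falciparum (0.3% parasitemia, 2.5% hematocrit) incubated with compounds 72 h at 37 C, 5% CO2. Lysis with saponin/Triton buffer containing SYBR Green I, overnight at room temperature in the dark; DNA fluorescence (485/535 nm) normalised to 0.29 uM artemisinin and DMSO.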

Test [2] is described as follows: qHTS profiling of the MIPE4 collection as inhibitors of Plasmodium falciparum (DD2) proliferation (AID 743345). The following applies: P. falciparum Dd2 in erythrocytes, SYBR Green DNA, 72 h; at 28.5 µM unless noted. The essentials:
as §1

Test [3] is described as follows: qHTS profiling of the MIPE4 collection as inhibitors of Plasmodium falciparum (HB3) proliferation (AID 743347).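 Further: plate controls were DMSO vehicle wells for no effect and artemisinin wells for full effect.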 The following applies: P. falciparum HB3 in erythrocytes, SYBR Green DNA, 72 h; at 28.5 µM unless noted. An outline of the steps:
as §1

Test [4] is described as follows: High-throughput drug toxicity screening in the BPDCN cell line Cal-1 (AID 1224825). The following applies: Cal-1 BPDCN cell viability, qHTS; at 45.8 µM (top of the series) unless noted. An outline of the steps: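 Cal-1 cells, 500 per well in phenol-red-free RPMI with 10% FBS, exposed to compounds for 48 hours at 37C, 5% CO2. Viability read by CellTiter-Glo luminescence; percent activity normalized to DMSO (100%) and 9.2 uM bortezomib final (0%).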

A short description of test [5]: qHTS assay for measurement of the activity of small molecule inhibitors on Zika virus induced Caspase-3 activity in human astrocytoma cells (AID 1224859; active means well fitted curve in the direction sought with a large enough effect; an effect the other way counts as inactive or inconclusive;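 further: plate controls were ZIKV-infected untreated cells for no effect and uninfected cells for full effect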). The essentials: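 Percent inhibition of virus-induced caspase-3/7 signal is calculated against uninfected and ZIKV-infected control cells. Cells are SNB-19, infected at 2 FFU/cell for 6 h after 1 h compound exposure.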

A short description of test [6]: qHTS Screen of the MIPE 4.0 Collection Against Ewings Sarcoma (TC71) (AID 1259253; active means well fitted curve in the direction sought with a large enough effect; an effect the other way counts as inactive or inconclusive; further: nearly all actives have a fitted effect of over 40% in size; further: potency means the concentration at half of the fitted maximal effect). The essentials:
(§2)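 Viability screen: 48 h incubation at 37C, 95% humidity, 5% CO2 with serially titrated compound, followed by CellTiter-Glo readout.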

Test [7] can be described thus: qHTS Screen of the MIPE 4.0 Collection Against Ewings Sarcoma (EW8) (AID 1259255; active means well fitted curve in the direction sought with a large enough effect; an effect the other way counts as inactive or inconclusive; further: nearly all actives have a fitted effect of over 35% in size; further: potency means the concentration at half of the fitted maximal effect;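 on viability: 100% = DMSO-treated cells and 0% = medium-only wells without cells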). An outline of the steps:
as §2

Test [8] is described as follows: qHTS profiling of the MIPE4 collection as inhibitors of Plasmodium falciparum (DD2) proliferation (Rep 2) (AID 743346). The following applies: P. falciparum Dd2 in erythrocytes, SYBR Green DNA, 72 h; at 28.5 µM unless noted. An outline of the steps:
as §1

A short description of test [9]: qHTS Screen of the MIPE 4.0 Collection Against Ewings Sarcoma (RDES) (AID 1259252; active means well fitted curve in the direction sought with a large enough effect; an effect the other way counts as inactive or inconclusive; further: potency means the concentration at half of the fitted maximal effect; nearly all actives have a fitted effect of over 35% in size). An outline of the steps:
as §2

Test [10] can be described thus: qHTS assay for small molecule agonists of the antioxidant response element (ARE) signaling pathway measured by Nrf2-dependant transcriptional activity - cell viability counter screen (AID 720653; active means well fitted curve in the direction sought with a large enough effect in the repeat runs; an effect the other way counts as inactive or inconclusive; further: on the % scale 0 is the no-effect control and ±100 the full control effect). The following applies: ARE-bla HepG2 viability, CellTiter-Glo ATP luminescence, 16 h; max response: stronger effect = lower value. The essentials:
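ARE-bla HepG2 cells treated with compounds for 16 h at 37C; this counter screen measures viability as intracellular ATP by CellTiter-Glo luminescence after 30 min at room temperature.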

The target of test [11] is T1, Hexokinase-4 (Homo sapiens) + Glucokinase regulatory protein (Homo sapiens) (UniProt P35557+Q14397). Nature of the test: qHTS assay for inhibitors of recombinant human GCK-GKRP interaction: Diaphorase-coupled assay (AID 743205; active means well fitted curve in the direction sought with a large enough effect; an effect the other way counts as inactive or inconclusive). The essentials: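 Resorufin fluorescence (525/590 nm), read each minute over 30 min, reports GCK activity coupled via G6PDH and diaphorase. Reaction: 10 nM GST-GCK, 10 nM FLAG-GKRP, 5 mM glucose, 0.4 mM ATP, 0.15 mM NADP+, 0.1 mM resazurin.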
T1 sequence (P35557 whole entry, looked up): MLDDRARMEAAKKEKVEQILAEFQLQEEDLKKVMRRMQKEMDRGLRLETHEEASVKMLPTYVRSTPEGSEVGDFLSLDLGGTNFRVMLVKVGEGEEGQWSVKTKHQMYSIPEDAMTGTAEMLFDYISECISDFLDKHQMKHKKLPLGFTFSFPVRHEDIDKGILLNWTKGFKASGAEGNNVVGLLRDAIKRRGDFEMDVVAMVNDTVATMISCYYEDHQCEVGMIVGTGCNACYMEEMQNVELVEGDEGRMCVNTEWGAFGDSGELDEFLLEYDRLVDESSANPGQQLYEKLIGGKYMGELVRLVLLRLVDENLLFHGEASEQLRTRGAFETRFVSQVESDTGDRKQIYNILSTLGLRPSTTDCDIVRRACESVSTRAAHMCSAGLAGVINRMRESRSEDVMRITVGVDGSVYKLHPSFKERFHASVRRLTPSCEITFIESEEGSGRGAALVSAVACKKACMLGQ
T1 sequence (Q14397 whole entry, looked up): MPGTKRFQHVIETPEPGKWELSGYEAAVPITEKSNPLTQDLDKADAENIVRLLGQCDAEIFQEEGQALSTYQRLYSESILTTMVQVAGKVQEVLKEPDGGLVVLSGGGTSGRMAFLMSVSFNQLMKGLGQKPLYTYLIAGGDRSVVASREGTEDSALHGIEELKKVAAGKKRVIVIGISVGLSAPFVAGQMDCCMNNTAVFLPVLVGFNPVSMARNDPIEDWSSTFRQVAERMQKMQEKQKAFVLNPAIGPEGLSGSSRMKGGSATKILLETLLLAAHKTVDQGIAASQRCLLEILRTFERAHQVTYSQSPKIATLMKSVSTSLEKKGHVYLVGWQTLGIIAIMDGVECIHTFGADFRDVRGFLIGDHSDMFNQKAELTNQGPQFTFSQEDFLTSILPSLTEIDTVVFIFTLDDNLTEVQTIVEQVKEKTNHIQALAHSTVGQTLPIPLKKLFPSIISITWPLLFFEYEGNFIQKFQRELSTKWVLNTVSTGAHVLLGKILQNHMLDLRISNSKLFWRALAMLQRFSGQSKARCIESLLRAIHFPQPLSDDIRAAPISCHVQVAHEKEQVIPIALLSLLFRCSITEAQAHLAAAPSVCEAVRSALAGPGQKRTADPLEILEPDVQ

In test [12] the target is T1, Hexokinase-4 (Homo sapiens) + Glucokinase regulatory protein (Homo sapiens). The test can be described thus: qHTS assay for inhibitors of recombinant human GCK-GKRP interaction: ADP-Glo assay (AID 743206; active means well fitted curve in the direction sought with a large enough effect; an effect the other way counts as inactive or inconclusive;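 further: plate controls were DMSO plus enzyme for no effect and no enzyme for full effect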). The essentials: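 GST-GCK and FLAG-GKRP (15 nM each in the dispensed mix, with 2 uM S6P) react with 0.4 mM ATP and 5 mM glucose (final) in Hepes pH 7.6 for 60 min at room temperature. ADP is measured by ADP-Glo luminescence.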

For test [13] the target is unchanged. The test can be described thus: qHTS assay for inhibitors of recombinant human GCK-GKRP interaction: HTRF assay (AID 743207; active means well fitted curve in the direction sought with a large enough effect; an effect the other way counts as inactive or inconclusive;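 further: 0% = DMSO with GCK present and -100% = DMSO wells lacking GCK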). An outline of the steps:
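HTRF read-out (ex 320 nm; 615/665 nm emission) after 60 min RT equilibration of 5 nM GST-GCK, 5 nM FLAG-GKRP, 2 uM S6P, compound and anti-FLAG/anti-GST detection antibodies; signal normalized between DMSO wells with and without GCK.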

A short description of test [14]: qHTS assay for cell viability of the p53RE-bla HCT-116 cell line (AID 743292; active means well fitted curve in the direction sought with a large enough effect; an effect the other way counts as inactive or inconclusive; further: on the % scale 0 is the no-effect control and ±100 the full control effect; nearly all actives have a fitted effect of over 55% in size). An outline of the steps:
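Readout: CellTiter-Glo luminescence after 30 min RT. Treatment: compounds in DMSO, 16 h, 37 C. Cells: CellSensor p53RE-bla HCT-116, 4,000/well, preincubated 5 h.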

The nature of test [15]: High-throughput drug toxicity screening in the BPDCN cell line Gen2.2 (AID 1224824).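 Further: cells exposed to compounds for 48 h before reading.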 The following applies: Gen2.2 BPDCN cells; at 45.8 µM (top of the series) unless noted. The essentials: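 CellTiter-Glo luminescence after 48 h compound exposure of Gen2.2 cells; percent activity set with DMSO as 100% and bortezomib (9.2 uM final) as 0%. Cells seeded at 500 per well, RPMI + 10% FBS, 37 °C.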

The nature of test [16]: qHTS assay for measurement of the activity of small molecule inhibitors on Zika virus induced Caspase-3 activity in human iPSC derived neural progenitor cells (hNPCs) (AID 1224857; active means well fitted curve in the direction sought with a large enough effect; an effect the other way counts as inactive or inconclusive; further: nearly all actives have a fitted effect of over 65% in size; further: potency means the concentration at half of the fitted maximal effect). The essentials: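 Cells were plated at 350 per well and grown 16 to 20 hours. Compound pretreatment lasted one hour, after which ZIKV (2 FFU/cell) was added for 6 hours. Percent inhibition was normalized between uninfected and infected controls.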

Records with an inconclusive call do not appear. Calls of active or inactive are those of the source. Unless noted, how the calls were made is not given here.

Regarding `COc1ccc(-c2coc3cc(O)cc(O)c3c2=O)cc1`, the parasite growth, % of DMSO control in test [1] came out at 36.9%. The parasite growth remaining, % of DMSO control (lower = more inhibition) in test [2] amounted to 99.4%. In test [3], the growth, % of control came to 15.1%. Further, in test [4], the viability (% of control) was 86.9%. The Potency entry in test [5], in test [6] and in test [7] was “inactive” each time.

In test [1], `CC[C@@]1(O)C[C@H](O[C@H]2C[C@H](N(C)C)[C@H](O[C@H]3C[C@H](O)[C@H](O[C@H]4CCC(=O)[C@H](C)O4)[C@H](C)O3)[C@H](C)O2)c2c(cc3c(c2O)C(=O)c2c(O)cccc2C3=O)[C@@H]1C(=O)OC` showed a parasite growth, % of DMSO control of 3.31%. Also, the parasite growth remaining, % of DMSO control (lower = more inhibition) in [2] stood at 4.79%. In test [8], the parasite growth, % of control (lower = inhibition) was 5.22%. The growth, % of control in [3] is 2.06%. Besides, the viability (% of control) in test [4] turned out to be 3.95%. Also, in test [5], the Potency entry was “inactive”. Further, the Potency was 0.59 µM (active) in test [9], 0.187 µM (active) in test [6] and 0.296 µM (active) in test [7].

Regarding `CC(C)OC(=O)C(C)(C)Oc1ccc(C(=O)c2ccc(Cl)cc2)cc1`, the max response in test [10] was 3.55% (inactive). For the same compound, the result in [11], in test [12] and in test [13] was inactive. Also, the Potency result in [14] was “inactive”. For the same compound, the cell viability, % of control (lower = more cytotoxic) in test [15] stood at 250%. Besides, the viability (% of control) in test [4] turned out to be 119%.

On to `OC[C@H]1O[C@@H](Oc2cc(O)cc(C=Cc3ccc(O)cc3)c2)[C@H](O)[C@@H](O)[C@H]1O`, for which, in test [1], the parasite growth, % of DMSO control was determined as 82.6%. Further, the parasite growth remaining, % of DMSO control (lower = more inhibition) in test [2] turned out to be 120%. For the same compound, the parasite growth, % of control (lower = inhibition) in [8] was 77.5%. In test [3], this compound gave a growth, % of control of 83.3%. Further, the viability (% of control) in test [4] was 60.5%. In test [5], the Potency entry was “inactive”.

In test [1], `O=c1cc(-c2ccccc2)oc2cc(O)c(O)c(O)c12` registered a parasite growth, % of DMSO control of 7.41%. Also, the parasite growth remaining, % of DMSO control (lower = more inhibition) in [2] is 24.2%. Further, the parasite growth, % of control (lower = inhibition) in [8] is 28.3%. In test [3], this compound had a growth, % of control of 6.52%. Moreover, the viability (% of control) in test [4] worked out at 91.7%. Moreover, in test [5], the Potency result is “inactive”. In addition, the Potency was 20.9 µM (active) in [9] and 23.5 µM (active) in test [6].

For `COc1ccc(-c2oc3c(CC=C(C)C)c(OC4O[C@H](CO)[C@@H](O)[C@H](O)[C@@H]4O)cc(O)c3c(=O)c2OC2O[C@@H](C)[C@H](O)[C@@H](O)[C@@H]2O)cc1` (stereo partly specified), in [2], the parasite growth remaining, % of DMSO control (lower = more inhibition) turned out to be 5.99%. Besides, the parasite growth, % of control (lower = inhibition) in [8] was 36.2%. For the same compound, the growth, % of control in [3] came out at 11.3%. The viability (% of control) in [4] was 102%. Moreover, the Potency result in [16] was “inactive”. Moreover, the Potency in test [6] is 26.4 µM (active).

For `c1cc(-c2sc(-c3ccncc3)c(-c3ccncc3)c2-c2ccncc2)ccn1`, the parasite growth, % of DMSO control in test [1] was found to be 8.84%. Also, the parasite growth remaining, % of DMSO control (lower = more inhibition) in test [2] is 81.7%. The parasite growth, % of control (lower = inhibition) in [8] was found to be 19.1%. Also, the growth, % of control in test [3] stood at 3.72%. Further, the viability (% of control) in test [4] was determined as 79.1%. In addition, the Potency result in test [16] is “inactive”.

Consider `CC1(C)Cc2c(sc(NC(=S)NC(=O)c3ccccc3)c2C(=O)O)CO1`, for which the parasite growth, % of DMSO control in [1] turned out to be 90.4%. Moreover, in test [2], the parasite growth remaining, % of DMSO control (lower = more inhibition) was 100%. In addition, the parasite growth, % of control (lower = inhibition) in test [8] was found to be 110%. In addition, the viability (% of control) in test [4] turned out to be 95.7%. In addition, the Potency in test [16] was 20.9 µM (active); in [9], 29.6 µM (active). Further, in test [7], the Potency result is “inactive”.
